In the library only some 3.5% were active in any assay of this set; here they are far more common.
Autofluor counter = compound fluorescence in toxin protease inhibitor counterscreen; fluorescence intensity (no concentration beside the values); hit rate 3.1% among 360,000; compound autofluorescence counterscreen, microsphere flow cytometry; stronger effect = higher value; in the data active means fluorescence intensity above about 16000; inconclusive means no clear call, values can overlap the other calls
BoNT-A LC inh2 = BoNT/A light chain protease inhibitors, primary screen, biochemical, flow cytometry, MLPCN library. Botulinum neurotoxin type A light chain protease (Clostridium botulinum A str. ATCC 3502). multiplex microsphere protease substrate cleavage. inhibition, % at 10 µM. hit rate 0.17% among 360,000; further: plate controls were buffer without enzyme for full effect and enzyme alone for no effect
BoNT-F LC inh = BoNT/F light chain protease inhibitors, primary screen, biochemical, flow cytometry, MLPCN library | hit rate 0.22% among 360,000 | Multiplex microsphere protease cleavage assay | inhibition, % at 10 µM | Botulinum neurotoxin type F light chain protease (Clostridium botulinum); in the data active means inhibition above about 35%, passing the limit was not always enough; inconclusive means no clear call, values can overlap the other calls; further: plate controls were buffer without enzyme for full effect and enzyme alone for no effect
Anthrax LF prot = Bacillus anthracis LF protease inhibitors, primary screen, biochemical, multiplex microsphere, MLPCN library. Lethal factor (Bacillus anthracis), P15917. multiplex microsphere protease cleavage assay. inhibition, % at 10 µM. hit rate 0.12% among 360,000; further: plate controls were buffer without enzyme for full effect and enzyme alone for no effect
Target sequence (P15917 whole entry, looked up): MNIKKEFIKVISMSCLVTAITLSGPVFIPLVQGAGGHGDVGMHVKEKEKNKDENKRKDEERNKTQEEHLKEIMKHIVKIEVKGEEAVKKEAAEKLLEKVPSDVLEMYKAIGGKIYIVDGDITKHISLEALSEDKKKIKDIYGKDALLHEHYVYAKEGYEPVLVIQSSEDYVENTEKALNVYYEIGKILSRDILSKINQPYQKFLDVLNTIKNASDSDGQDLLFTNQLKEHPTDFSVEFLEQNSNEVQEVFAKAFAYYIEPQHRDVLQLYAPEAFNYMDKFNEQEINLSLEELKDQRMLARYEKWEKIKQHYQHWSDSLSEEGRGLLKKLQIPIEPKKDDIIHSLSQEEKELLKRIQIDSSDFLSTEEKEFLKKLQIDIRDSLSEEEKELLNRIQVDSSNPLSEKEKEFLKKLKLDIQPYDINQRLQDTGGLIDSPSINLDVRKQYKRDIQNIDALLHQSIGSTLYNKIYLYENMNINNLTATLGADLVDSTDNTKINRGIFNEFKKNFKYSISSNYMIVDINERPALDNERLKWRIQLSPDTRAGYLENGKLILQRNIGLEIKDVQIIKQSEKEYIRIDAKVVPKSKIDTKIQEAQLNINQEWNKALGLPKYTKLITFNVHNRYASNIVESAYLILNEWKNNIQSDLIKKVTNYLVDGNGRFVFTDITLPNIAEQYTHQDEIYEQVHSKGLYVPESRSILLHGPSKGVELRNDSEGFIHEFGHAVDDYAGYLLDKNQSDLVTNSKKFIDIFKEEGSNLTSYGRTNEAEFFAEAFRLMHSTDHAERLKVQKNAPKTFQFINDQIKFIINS
Vc quorum ag = inducers of Vibrio cholerae quorum light production without autoinducers, primary screen, BH1578 luxS cqsA deficient, single point; V. cholerae BH1578 lux reporter, luminescence, 6 h; activation, % at 18.7 µM; hit rate 0.16% among 350,000; in the data active means activation mostly above about 9.7%, no sharp cut-off; inconclusive means no clear call, values can overlap the other calls; inactive means mostly below about 3.7%
An asterisk follows results filed as active; i = inactive; ? = inconclusive. Unless noted, no stated cut-off is given here; in the data, active means inhibition above about 30%; inconclusive means no clear call, values can overlap the other calls; inactive means below that.

SMILES | Autofluor counter | BoNT-A LC inh2 | BoNT-F LC inh | Anthrax LF prot | Vc quorum ag
Cc1nn(Cc2cccc(C(=O)NC(C)c3ccc(C(C)(C)C)cc3)c2)c(C)c1[N+](=O)[O-] (stereo unspecified) | 10254 | -1 | -13 | -4 | 0
Cc1ccc(C)c(NC(=O)C2CCC(C)(C(=O)O)C2(C)C)c1 (stereo unspecified) | 24078* | -4 | -6 | -1 | i
CCOC(=O)CSc1n[nH]c(-c2ccco2)n1 | 5814 | 0 | -1 | -4 | 0
Cc1ccc(S(=O)(=O)NCc2ccccc2)cc1C(=O)NC1CCCCC1 | 6151 | -2 | -5 | -4 | -1
Nc1nc(-c2ccccc2)c(-c2ccccc2)n1N | 3550 | 11 | 14 | 8 | i
COc1ccc(S(=O)(=O)N2CCC3(CC2)CC(=O)c2ccccc2O3)cc1OC | 4310 | ? | ? | ? | i
Cc1cc(C)n(Cc2ccc(NC(=O)c3nn(C)cc3[N+](=O)[O-])cc2)n1 | 22583* | 2 | 1 | -11 | i
CCOc1ccc(OCC)c(NC(=O)CCn2c(=O)oc3ccccc32)c1 | 19376* | ? | 0 | 1 | i
Cc1ccc(C(=O)N/C(=C\c2cccs2)C(=O)NCCc2c[nH]c3ccccc23)cc1C | 16774* | -2 | -6 | -3 | -3
COc1ccc2ncc(S(=O)(=O)c3ccccc3)c(N3CCN(c4ccccc4)CC3)c2c1 | 2097 | 1 | -1 | -2 | 0

High-throughput results (PubChem)
